Sampled rows, rich in hits. Any-hit rate of the full collection: about 0.54%.
TcdB GH inh: TcdB glycohydrolase inhibitors, primary screen, biochemical, single point, plate reader; Toxin B (Clostridioides difficile), P18177; TcdB glycohydrolase enzymatic assay; inhibition, % at 9.99 µM; 350,000 tested, 0.24% active; AID 652162, 2013; in the data active = inhibition above about 10%
Target sequence (P18177 whole entry, looked up): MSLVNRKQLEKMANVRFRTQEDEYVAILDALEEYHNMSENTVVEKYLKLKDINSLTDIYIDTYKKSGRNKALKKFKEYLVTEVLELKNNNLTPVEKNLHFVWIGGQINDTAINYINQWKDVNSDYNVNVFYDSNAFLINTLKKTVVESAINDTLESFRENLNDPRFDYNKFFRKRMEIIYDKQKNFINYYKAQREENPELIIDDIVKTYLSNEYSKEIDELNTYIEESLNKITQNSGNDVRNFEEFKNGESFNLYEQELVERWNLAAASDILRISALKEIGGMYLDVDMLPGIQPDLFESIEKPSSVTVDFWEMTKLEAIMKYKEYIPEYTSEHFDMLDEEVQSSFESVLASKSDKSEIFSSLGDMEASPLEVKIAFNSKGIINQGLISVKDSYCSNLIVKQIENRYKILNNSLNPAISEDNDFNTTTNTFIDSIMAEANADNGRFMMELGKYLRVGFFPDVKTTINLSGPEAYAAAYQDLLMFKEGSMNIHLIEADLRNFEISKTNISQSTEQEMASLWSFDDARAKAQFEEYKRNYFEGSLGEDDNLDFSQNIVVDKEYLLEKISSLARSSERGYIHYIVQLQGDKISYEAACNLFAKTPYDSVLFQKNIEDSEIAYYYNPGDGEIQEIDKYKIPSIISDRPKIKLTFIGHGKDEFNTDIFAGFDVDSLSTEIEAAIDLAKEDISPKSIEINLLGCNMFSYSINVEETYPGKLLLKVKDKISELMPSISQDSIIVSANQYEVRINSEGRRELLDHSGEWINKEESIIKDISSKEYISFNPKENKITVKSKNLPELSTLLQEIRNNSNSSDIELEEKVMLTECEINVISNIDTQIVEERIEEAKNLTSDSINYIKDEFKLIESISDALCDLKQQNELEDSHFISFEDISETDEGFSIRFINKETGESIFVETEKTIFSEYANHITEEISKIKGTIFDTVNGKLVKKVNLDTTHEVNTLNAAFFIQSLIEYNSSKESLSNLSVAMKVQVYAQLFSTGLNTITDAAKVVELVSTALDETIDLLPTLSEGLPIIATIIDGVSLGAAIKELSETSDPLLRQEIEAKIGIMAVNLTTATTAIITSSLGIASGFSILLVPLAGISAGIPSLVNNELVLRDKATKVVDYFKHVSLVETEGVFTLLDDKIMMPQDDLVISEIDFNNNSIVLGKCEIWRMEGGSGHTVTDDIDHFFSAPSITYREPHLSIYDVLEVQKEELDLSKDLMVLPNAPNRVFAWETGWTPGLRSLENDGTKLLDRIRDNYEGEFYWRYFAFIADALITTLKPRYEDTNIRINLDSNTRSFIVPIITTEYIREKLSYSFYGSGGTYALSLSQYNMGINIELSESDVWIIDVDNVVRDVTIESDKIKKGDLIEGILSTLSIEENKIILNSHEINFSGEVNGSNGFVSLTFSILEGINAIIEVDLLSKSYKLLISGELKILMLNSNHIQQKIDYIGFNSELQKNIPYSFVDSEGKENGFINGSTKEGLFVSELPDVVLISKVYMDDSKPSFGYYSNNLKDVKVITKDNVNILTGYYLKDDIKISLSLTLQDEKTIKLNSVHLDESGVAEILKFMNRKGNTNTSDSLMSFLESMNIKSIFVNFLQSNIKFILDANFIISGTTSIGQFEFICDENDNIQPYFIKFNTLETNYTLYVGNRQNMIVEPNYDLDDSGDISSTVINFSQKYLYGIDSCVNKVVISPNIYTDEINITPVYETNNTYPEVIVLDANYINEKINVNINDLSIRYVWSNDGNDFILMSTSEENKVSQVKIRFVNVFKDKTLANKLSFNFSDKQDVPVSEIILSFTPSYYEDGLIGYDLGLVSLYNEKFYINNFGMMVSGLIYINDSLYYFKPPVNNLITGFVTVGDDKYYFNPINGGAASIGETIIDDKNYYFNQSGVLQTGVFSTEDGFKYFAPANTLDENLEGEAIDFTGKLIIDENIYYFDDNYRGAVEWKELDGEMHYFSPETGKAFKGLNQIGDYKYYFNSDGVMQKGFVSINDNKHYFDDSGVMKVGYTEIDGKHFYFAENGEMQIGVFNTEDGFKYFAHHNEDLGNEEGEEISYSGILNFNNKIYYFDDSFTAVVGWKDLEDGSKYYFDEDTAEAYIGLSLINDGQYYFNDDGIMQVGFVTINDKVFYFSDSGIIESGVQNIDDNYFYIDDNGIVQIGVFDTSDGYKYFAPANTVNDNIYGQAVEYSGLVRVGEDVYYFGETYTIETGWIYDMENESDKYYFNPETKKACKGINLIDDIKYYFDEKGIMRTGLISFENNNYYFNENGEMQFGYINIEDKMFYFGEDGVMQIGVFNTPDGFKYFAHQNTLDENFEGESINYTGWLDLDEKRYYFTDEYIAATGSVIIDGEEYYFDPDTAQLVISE
FadD28 FP inh: inhibitors of FadD28 bisubstrate probe binding, primary screen, biochemical, fluorescence polarization, single point; Mycobacterium tuberculosis FadD28 fatty-acid-AMP ligase; inhibition, % at 12.5 µM; 360,000 tested, 0.22% active; in the data active = inhibition above about 8.5%, passing the limit was not always enough
BH1578 lux ind: inducers of Vibrio cholerae quorum light production without autoinducers, primary screen, BH1578 luxS cqsA deficient, single point | V. cholerae BH1578 lux reporter, luminescence, 6 h | activation, % at 18.7 µM | 350,000 tested, 0.16% active | AID 588436, 2011; in the data active = activation mostly above about 9.7%, no sharp cut-off
Mtb BioA inh: M. tuberculosis BioA enzyme inhibitors, primary screen, biochemical, plate reader, single point, HTS; 7,8-diaminopelargonic acid synthase BioA (Mycobacterium tuberculosis); purified M. tuberculosis BioA enzyme; inhibition, % at 9.99 µM; 360,000 tested, 0.096% active; in the data active = inhibition above about 40%
Starred values were filed as active, the others as inactive; i = inactive; · = no result given; + = active, no number.

SMILES	TcdB GH inh	FadD28 FP inh	BH1578 lux ind	Mtb BioA inh
O=C(COC(=O)c1ccc(Cl)c(S(=O)(=O)N2CCCC2)c1)NC1CCCC1	·	-2.3	i	0.2
CCCSc1nc2cc(OC)c(OC)cc2c(=N)n1CCCN1CCOCC1	0.7	-2.3	-0.3	·
O=C(CCN1CCCCC1)NCC[C@H]1CC[C@H](NC(=O)Cc2cccnc2)[C@H](CO)O1	-5.9	·	·	3.3
CC(=O)NC(=O)Nc1sc(=S)n(C)c1C	·	-0.9	-0.3	-4.3
O=C(O)c1cc(-c2ccc(/C=C3/SC(=S)N(Cc4ccccc4)C3=O)o2)ccc1Cl	-0.8	27.9*	-0.3	-0.4
COc1ccc2nc(C)cc(SCC(=O)O)c2c1	-0.5	-0.4	-0.4	0.8
C[C@H](CO)N1C[C@H](C)[C@H](CN(C)Cc2cncnc2)Oc2ncc(-c3ccc(C#N)cc3)cc2C1=O	1.0	·	·	0.4
COCCCn1c(SCc2ccc(OC)cc2)nc2cc(OC)c(OC)cc2c1=N	·	20.9*	i	1.0
CCOC(=O)c1c(C)[nH]c(C)c1C(=O)COC(=O)/C=C/c1ccco1	10.4*	0.8	1.4	1.2
COc1ccc(-c2ccc3c(c2)O[C@@H](CN(C)Cc2cccnc2)[C@H](C)CN([C@@H](C)CO)S3(=O)=O)cc1	-10.2	·	·	-2.2
COc1ccc(OCc2nnc3n2N=C(c2ccc(C)cc2)CS3)cc1	1.4	-2.8	+	4.2
CCc1cccc2c(C(=O)Cn3nnc(-c4ccc(OC)c(OC)c4)n3)c[nH]c12	·	73.0*	-0.4	-0.8
CC(OC(=O)[C@@H](NC(=O)OCc1ccccc1)C(C)C)C(=O)Nc1ccc(N2CCOCC2)cc1 (some centres not stated)	10.8*	1.1	i	-2.0
Cc1cc(C)c(NS(=O)(=O)c2cccc3cccnc23)c(C)c1	13.9*	0.6	0.4	0.4
CCCCOc1ccc(NC(=O)c2cnc(C)cn2)cc1	·	-2.7	17.5*	5.8
CCOC(=O)[C@@H]1[C@H]2COc3ccc(Br)cc3[C@@H]2N2C(=O)N(c3cccc(F)c3)C(=O)[C@]12C	10.7*	-2.4	i	-0.8
O=C(CSc1ccccc1C(=O)O)c1ccc(Cl)cc1	-1.1	-3.4	-8.3	-1.7
CCn1nc([N+](=O)[O-])c(C(C#N)c2nc3ccccc3n2C)c(Cl)c1=O (configuration not stated)	-2.0	1.0	-0.2	1.7
COc1cccc2c1C(=O)c1c(O)c3c(c(O)c1C2=O)CC(O)(C(=O)CO)CC3OC1CC(N(C)C)C(O)C(C)O1 (configuration not stated)	-22.4	64.6*	i	·
C[C@H]1CCCCO[C@H](CN(C)Cc2ccc(C(F)(F)F)cc2)[C@@H](C)CN([C@@H](C)CO)C(=O)c2cc(NS(=O)(=O)c3ccccc3)ccc2O1	0.6	·	·	1.2
Cc1c2cc(O)c(=O)cc-2oc2cc(O)c(O)cc12	-18.5	11.6*	-0.2	-65.8
Cc1ccc(NC(=S)N(C)Cc2cn(C)c3ccccc23)cc1	·	16.5*	-0.5	-0.9
CC(C)COC(=O)CNc1n[nH]c(=S)[nH]c1=O	0.5	-2.6	+	0.0
Cc1ccc(-n2c(=S)sc3c(=O)n(-c4ccc(F)cc4)c(SCC(=O)O)nc32)cc1C	8.1	·	-0.6	1.2
COc1ccc(N=Nc2cc(OC)c(N)cc2OC)cc1	10.5*	0.8	-4.3	12.0
SMILES	TcdB GH inh	FadD28 FP inh	BH1578 lux ind	Mtb BioA inh
Cc1c(Nc2cc(=O)oc3ccccc23)c(=O)n(-c2ccccc2)n1C	·	-0.9	16.7*	3.5
COc1cc(/C=C/C(=O)OCC(=O)Nc2cccc(F)c2)ccc1O	3.7	0.9	i	8.6
C[C@H]1CN([C@@H](C)CO)S(=O)(=O)c2ccc(-c3ccncc3)cc2O[C@@H]1CN(C)Cc1ccncc1	·	·	·	-0.4
Cc1[nH]nc(-c2ccc(O)cc2O)c1Oc1ccccc1	10.6*	-8.8	i	2.6
COc1ccc(C(=O)NCCc2ccc(Cl)cc2)cc1S(=O)(=O)N1CCCCC1C (configuration not stated)	0.1	6.5	i	0.5
CCCCc1nnc(NC(=O)C2CC(=O)N(c3ccc(C)cc3)C2)s1 (configuration not stated)	0.9	-2.6	-0.4	-1.8
O=C(NCC[C@@H]1CC[C@H](NC(=O)C2CCC2)[C@H](CO)O1)c1ccc(F)cc1	-0.2	·	·	0.2
COc1ccc(OC)c(N)c1	·	-2.3	3.1	0.4
Cn1c(-c2ccc(F)c(F)c2)cc2onc(-c3ccccc3)c2c1=O	10.1*	-0.6	-0.8	-1.2
Cc1cc(NC(=O)CCCN2C(=O)c3cccnc3C2=O)no1	·	-3.0	i	1.1
CN1CCN(C(=O)CCN2C(=O)c3ccccc3C2=O)CC1	-0.4	-3.2	0.4	·
CC(C)S(=O)(=O)c1nsc2nc(=O)c(/C=C3\C=Nc4ccccc43)c(N)n12	0.1	30.0*	-0.3	0.9
NS(=O)(=O)c1cc2c(cc1Cl)NCNS2(=O)=O	0.5	-0.8	23.8*	1.3
CC[C@H](C)/C=C(C)/C=C/c1cc2c(cn1)C(=O)[C@@](C)(OC(C)=O)C(O)=C2Cl	0.5	10.9*	-0.3	3.0
C=C1CCN(Cc2ccccc2)S(=O)(=O)c2ccccc21	11.0*	-1.4	i	1.3
Cc1ccccc1NC(=O)CN1C(=O)S/C(=C\c2ccc(-c3cc(C(=O)O)ccc3C)o2)C1=O	0.7	-1.2	-0.5	·
Cn1c(SCC(=O)N2CCOCC2)nc2c(c1=O)SCC2	-1.0	0.5	i	13.2
CCC(C)NC(=O)CSc1nnc(-c2cc(-c3ccc(C)cc3)nc3ccccc23)n1N (configuration not stated)	·	-2.4	40.4*	1.0
O=P1(Oc2ccccc2)OCCCS1 (configuration not stated)	14.4*	-1.0	-2.0	·
CC(=O)Nc1ccc(S(=O)(=O)Nc2nc3ccccc3nc2Nc2ccc(O)c(C(=O)O)c2)cc1	2.4	13.2*	-0.6	-14.4
O=C(C[C@@H]1C=C[C@H](NS(=O)(=O)c2ccc(F)cc2)[C@H](CO)O1)NC1CCCCC1	1.6	·	·	5.2
Cc1cccc(N=C2NC(=O)CS2)c1	·	-3.8	·	2.6
O=C(CSc1nc2c(c(=O)n1-c1ccc(F)cc1)SCC2)N1CCCC1	·	-2.6	-2.0	26.2
CC1CCC/C(=C\Nc2ccc(C(=O)O)c(O)c2)C1=O (configuration not stated)	0.2	4.3	-0.7	·
CNC(=O)C[C@@H]1CC[C@H]2[C@H](COc3ccc(NC(=O)Cc4cccs4)cc3C(=O)N2C)O1	·	·	·	-1.2
SMILES	TcdB GH inh	FadD28 FP inh	BH1578 lux ind	Mtb BioA inh
Oc1ccc(-c2nccs2)cc1	21.5*	2.0	-2.9	-0.5
CC1CCC/C(=C\c2ccc(O)cc2)C1=O (configuration not stated)	36.5*	-2.4	i	-1.2
COC(=O)[C@]1(Cc2ccccc2)N[C@H](CN(C)S(=O)(=O)c2ccc(-c3ccccc3)cc2)[C@@H]2C(=O)N(C)C(=O)[C@@H]21	0.8	11.1*	1.0	-0.7
Cc1ccccc1-c1cnc2c(c1)C(=O)N([C@H](C)CO)C[C@H](C)[C@H](CN(C)Cc1cccnc1)O2	-0.2	·	·	2.3
O=C(Nc1cccc(Oc2ccc(C(=O)O)c(C(=O)O)c2)c1)c1ccc(-c2ccccc2)cc1	0.1	28.7*	i	3.6
Cc1cc(NC(=O)CCCN2C(=O)c3cccc4cccc(c34)C2=O)no1	11.1*	-1.4	1.4	·

High-throughput results as filed in PubChem BioAssay.
